Bioassay records as filed in PubChem BioAssay.
Hits are enriched below; roughly 6.1% of the tested compounds scored in any of these assays.
D1 antagonist: Antagonist of Human D 1 Dopamine Receptor: qHTS; D(1A) dopamine receptor (Homo sapiens), P21728; activity change, negative = inhibition, % at 10 µM; HEK293 TREx D1 cells, calcium flux, dopamine EC80; active compounds read low; hit rate 3.2% among 360,000; in the data active = activity change below about -30%; also: % is scaled to controls: 0 for no effect and ±100 for the full control effect
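Inducible Hek293 Trex D1 cells (tetracycline, overnight, 30 C). Calcium dye 30–90 min RT. Antagonist mode: EC80 dopamine added after 180 s compound read.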
D1 PAM: Potentiators of Human D1 Dopamine Receptor: qHTS. HEK293 TREx D1 cells, calcium flux, dopamine EC20 potentiation. potentiation, % at 10 µM. D(1A) dopamine receptor (Homo sapiens), P21728. hit rate 0.036% among 360,000; in the data active = potentiation above about 30%; also: 0% is about no effect
D3 ag: qHTS of D3 Dopamine Receptor Agonist: qHTS; D3R DiscoveRx beta-arrestin cells, luminescence, 90 min; max activation, %; hit rate 0.58% among 410,000; AID 652048, 2013; in the data active = max activation above about 30%; also: 0% is about no effect
Target sequence (P35462 whole entry, looked up): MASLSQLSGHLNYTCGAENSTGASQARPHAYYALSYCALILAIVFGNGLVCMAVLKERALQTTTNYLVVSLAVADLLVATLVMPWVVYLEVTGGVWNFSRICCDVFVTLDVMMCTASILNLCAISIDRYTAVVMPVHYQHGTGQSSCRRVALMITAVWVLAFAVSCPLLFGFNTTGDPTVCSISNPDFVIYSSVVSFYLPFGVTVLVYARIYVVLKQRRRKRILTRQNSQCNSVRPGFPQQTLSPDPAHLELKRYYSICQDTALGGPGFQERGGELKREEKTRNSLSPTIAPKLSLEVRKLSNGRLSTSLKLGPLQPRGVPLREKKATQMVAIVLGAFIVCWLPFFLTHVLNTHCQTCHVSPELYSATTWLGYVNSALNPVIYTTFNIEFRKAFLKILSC
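Cells at 1500/well, incubated overnight, then treated with pinned compounds (dopamine as control) for 90 min at 37 degrees C. DiscoveRx reagent added for 30 - 60 minutes at room temperature; luminescence read.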
D1 ag: Allosteric Agonists of the Human D1 Dopamine Receptor: qHTS; activation, % at 2 µM; HEK293 T-REx D1 cells, calcium flux, agonist mode; hit rate 1% among 360,000; in the data active = activation above about 30%; also: 0% is about no effect
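Inducible HEK293 T-REx D1 cells, force-coupled to calcium signalling, were plated at 4000 cells/well with tetracycline and held overnight at 30 C. After no-wash calcium dye loading, compound-evoked calcium rise over 180 s flagged agonists.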
DRD3 antagonist: qHTS of D3 Dopamine Receptor Antagonist: qHTS; D3R cells, DiscoveRx beta-arrestin luminescence, antagonist mode; active compounds read low; hit rate 2.5% among 360,000; max response, negative = inhibition, %; in the data active = max response below about -50%; inconclusive = no clear call, values can overlap the other calls; also: % is scaled to controls: 0 for no effect and ±100 for the full control effect
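Cells plated overnight at 1500 cells/well, then exposed to library compounds with dopamine controls for 90 minutes at 37 degrees C. DiscoveRx reagent added for 30–60 minutes at room temperature; luminescence read, quantitative HTS format.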
* = called active by the depositor; ? = inconclusive; / = no result given; ! = a repeat was not active.

SMILES	D1 antagonist	D1 PAM	D3 ag	D1 ag	DRD3 antagonist
Cn1c(=O)c(=O)n(C)c2cc(S(=O)(=O)N3CCCC3C(=O)Nc3cccc(F)c3)ccc21 (configuration not stated)	-2	-1	-9	0	/
Cn1c(SCCN2CCCCC2)nnc1-c1ccccc1Br	-14	-5	-4	4	-63*
Cc1ccc(CN2CCC(C)(Oc3ccc(Cl)cc3)C2)cc1 (configuration not stated)	/	/	-15	/	-95*
COc1ccc(CN2CCc3cc(OC)c(OC)cc3C2)cc1O	-48*	-4	-56	1	-58*
Cc1ccc(N/N=C(\C#N)C(N)=S)c(C)c1	-35*	-12	8	37*	4
COc1ccc(C)c2sc(NC(=O)c3ccc(S(=O)(=O)N4CCCCC4)cc3)nc12	6	0	1	1	/
C=CC[C@@H](CC(=O)N(CCO)Cc1ccccc1)C(=O)N[C@@H](C)COC(=O)[C@@H](CC=C)CC(=O)OC(C)(C)C	/	/	4	/	17
O=C(CCCO)CCCCCCCCC[C@H]1N[C@H](CO)[C@@H](O)[C@@H]1O	-45*	0	0	1	-16
COc1cc(OC)c(OC)cc1CCC(C)NCCC(c1ccccc1)c1ccccc1 (configuration not stated)	-15	-7	0	78*	-71*
COc1ccccc1C(c1nnnn1C1CCCC1)N1CCN2CCCC2C1 (configuration not stated)	-10	-6	-7	-1	6
O=C(NCc1ccccc1Cl)c1ccc2c(c1)ncn2-c1cccc(F)c1	-13	-6	-13	3	/
c1ccc(-c2nc(NCC3CCCO3)c3ccccc3n2)nc1 (configuration not stated)	11	-6	0	0	-53*
O=C(Nc1ccc(S(=O)(=O)N2CCCCCC2)cc1)c1[nH]ncc1[N+](=O)[O-]	-34*	-6	/	7	/
O=C(O)CNC(=O)c1ccccc1	-34*	2	-1	3	-22
Cc1ccccc1OCCSc1nnc(-c2ccc([N+](=O)[O-])cc2)o1	-1	1	-16	-3	/
CCN(CC)c1ccc(C(=O)NNC(=O)CCNC(=O)c2ccccc2)cc1	-19	-3	-16	4	27
COc1cccc(COC(=O)C2CCN(S(=O)(=O)c3ccc(C)cc3)CC2)c1OC	-38*	1	6	10	-7
COc1ccc2[nH]c3c(=S)nc[nH]c3c2c1	5	-4	2	1	-56*
Cc1ccc(NC(=O)c2nnn(Cc3cccc(C(F)(F)F)c3)c2N)c(C)c1	-45*	1	7	11	/
O=C(Nc1ccccc1N1CCCCC1)C1CCN(C(=O)c2ccc(Cl)cc2)CC1	7	-5	-7	2	-59*
Cc1nc(S(=O)(=O)N2CCN(C3c4ccccc4-c4ccccc43)CC2)cn1C	22	6	-2	5	20
CCc1ccc(C(=O)c2cn(CC(=O)Nc3ccc4c(c3)OCCO4)c3ccc(CC)cc3c2=O)cc1	7	0	-8	2	/
CC1(OC(=O)CCc2ccccc2)C(=O)C=C2C=C(c3ccc(C#N)cc3)N(CC3CC3)C=C2C1=O (configuration not stated)	6	-2	0	2	0
CCn1c(-c2ccc(S(=O)(=O)N3CCOCC3)cc2)csc1=Nc1ccc(C)c(Cl)c1	-37*	-4	-11	1	/
COc1ccc(C(=O)/C=C/c2cc(OC)c(O)c(OC)c2)c(F)c1	-5	-4	-3	52*	-20
SMILES	D1 antagonist	D1 PAM	D3 ag	D1 ag	DRD3 antagonist
C=CCc1cc(/C=C2/NC(=O)NC2=O)cc(OCC)c1O	6	-5	20	3	7
Cc1cc(NC(=O)C2CCCN(S(=O)(=O)c3cccc4nonc34)C2)ccc1Br (configuration not stated)	2	0	9	2	/
CCCOc1ccc(C(=O)NNC(=S)NC(=O)c2cc(-c3ccc(Cl)cc3)nc3ccccc23)cc1	0	-5	-9	4	-50*
CC(=O)c1ccc(OCc2cc(C(=O)N(C)Cc3ccccn3)no2)cc1	-73*	8	-9	3	0
Cc1ccccc1NC(=O)c1c(F)c(F)c(F)c(F)c1F	-13	12	-11	1	-11
CC(C)C#Cc1ccc2c(c1)O[C@@H](CN(C)C(=O)c1cnccn1)[C@@H](C)CN([C@@H](C)CO)S2(=O)=O	/	/	1	/	-16
COc1cccc(CN(C(=O)c2oc3cc(C)ccc3c2C)C2CCS(=O)(=O)C2)c1 (configuration not stated)	5	1	-18	2	/
Cc1ccc(Cn2c(C(C)Nc3nc(-c4ccc(Cl)cc4)cs3)nc3cc(C(=O)NCCCO)ccc32)cc1 (configuration not stated)	/	/	-1	/	14
Cc1ccc(/C=C2\Oc3cc(OC(=O)N4CCOCC4)ccc3C2=O)cc1	-25	-6	11	0	-4
COc1cccc(OCC(=O)NC2CC(=O)N(c3cccc(OC)c3)C2)c1 (configuration not stated)	/	2	-2	0	/
Cc1ccc(S(=O)(=O)N2CCN(C3CC4CCC3C4)CC2)cc1 (configuration not stated)	-9	-4	-23	2	-61*
Cc1nnc(SCC(=O)Nc2ccc(N(C)C)cc2)[nH]c1=O	0	1	-7	1	/
CCOc1ccc(CCNC(=O)CCCc2nnc3n(CCCOC)c(=O)c4sccc4n23)cc1	4	-3	13	2	/
Cn1cc(S(=O)(=O)N2CCN(c3ccccc3F)CC2)c(=O)n(C)c1=O	2	-4	-2	-1	-20
Cc1ccccc1Nc1nnc(SCc2cc(=O)n3ccsc3n2)s1	-54*	8	46*	5	4
N#CC1=C(N)OC2=C(CC/C2=C\c2ccc(F)cc2)C1c1ccc(F)cc1 (configuration not stated)	-58*	7	/	235*	/
Nc1ccc2oc3ncccc3c(=O)c2c1	-7	11	1	1	-98*
COc1ccc(NC(=O)CCN2CCC(C)CC2)cc1	-2	-4	-6	3	-76*
C[C@@H](NC(=O)CN(c1ccccc1)S(=O)(=O)N(C)C)c1ccccc1	-18	-7	-12	1	/
COc1cccc(-n2ccnc2SCC(=O)Nc2ccccc2F)c1	-37*	-5	-4	3	-12
Fc1cccc(CNc2ncnc3ccc(-c4cccnc4)cc23)c1	-4	-3	/	3	/
